Results filed as inconclusive are left out. A call without a number means that no potency is given here. Active and inactive are the calls of the source. The call rests on the fitted dose curve; in most records, active means well fitted inhibition curve with a large enough effect; inconclusive means small, poorly fitted or top-dose-only effect; inactive means flat fitted curve, though single readings scatter.
Potency means the concentration at half of the fitted maximal effect.

This assay can be described thus: P-glycoprotein substrates identified in KB-8-5-11 adenocarcinoma cell line, qHTS therapeutic library screen (AID 1346987). Further: nearly all actives have a fitted effect of over 65% in size. Particulars: KB-8-5-11 (P-gp overexpressing) viability, CellTiter-Glo, 72 h; series mostly up to 44.5 µM. The essentials: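 In this qHTS, P-gp-rich KB-8-5-11 cells received library compounds across a concentration range. Viability was quantified by luminescence after 72 h at 37 degree C.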
On to `COC1CCN(c2cccc(-c3cc(NC(C)=O)nc(-n4nc(C)cc4C)n3)n2)CC1`, for which the Potency is 20.6 µM (active).

On to `CCCOc1ccc2nc(NC(=O)OC)sc2c1`, for which the Potency was 5.8 µM (active). The result for `COC(=O)C1=COC(O[C@@H]2O[C@H](CO[C@@H]3O[C@H](COC(=O)/C=C\c4ccc(O)cc4)[C@@H](O)[C@H](O)[C@H]3O)[C@@H](O)[C@H](O)[C@H]2O)C2C(CO)=CCC12` (stereo partly specified) reads “inactive”; that for `CCN1CCN(Cc2ccc(NC(=O)c3ccc(C)c(Oc4ncnc5[nH]c(C)cc45)c3)cc2C(F)(F)F)CC1`, 20.6 µM (active).

As to `O=c1nc(-c2ccccn2)sc2ccccc12`, the Potency entry was “inactive”.

Take `O=C(NCC1(N2CCN(c3ccccc3)CC2)CCOCC1)c1cccnc1Sc1ccccc1`: the Potency entry is “inactive”.

(Values after PubChem BioAssay (NCATS).)
